Source: PubChem
The list is not random: actives were taken first. Their share in the collection is about 3.6%.
Pf apPOL block: Pf-apPOL inhibitors, biochemical, fluorescence; Plasmodium falciparum apicoplast DNA polymerase (apPOL); Recombinant Pf-apPOL, molecular beacon fluorescence, 1.5 h; inhibition, % at 10 µM; 0.25% of 210,000 active; AID 1794808, 2022
mHTT CaM bind: mutant huntingtin-calmodulin interaction inhibitors – biochemical, AlphaScreen, primary screen. P42858. AlphaScreen His-mHTT/GST-CaM binding, luminescence. inhibition, % at 15 µM. 3.6% of 190,000 active;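 also: 0% = both proteins with DMSO and 100% = one protein alone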
* hit, by the source's call; . = not tested or not shown; ! = not confirmed by another sample. Rule as the data show it: active = inhibition above about 50%; inactive = the rest.

SMILES | Pf apPOL block | mHTT CaM bind
CC(C)C(=O)Nc1cccc(I)c1 | 8 | -1
COc1ccc(CNC(=O)c2cc(-c3cccnc3)nc3ccccc23)cc1 | -7 | 70*
O=C(Cc1ccc(Cl)cc1)Nc1ccccc1NC(=O)Cc1ccc(Cl)cc1 | 3 | -5
Cc1cc(CNC(=O)Nc2ccccc2C)c(C)o1 | -5 | -2
COc1ccccc1-c1nnc(NC(=O)COc2ccccc2)o1 | 0 | 77*
Cc1nc2ccccc2c(=O)n1Cc1cccnc1 | -3 | 0
Cn1nc(COc2ccc(F)cc2)c2c1CCN(C(=O)Nc1cccc(C(F)(F)F)c1)C2 | -3 | 59*
CN(C(=O)Cc1c[nH]c2ccccc12)C(C(=O)Nc1ccc2c(c1)OCO2)c1ccccc1 (stereo not drawn) | -4 | 88*
CN(C)CCNC(=O)C1CCN(Cc2cc3ccccc3n2Cc2cccc(F)c2)CC1 | 3 | 100*
Cn1c(-c2ccc(OCC(F)(F)F)nc2)n[nH]c1=S | -6 | .
CSc1ccc(C2Nc3cccc4cccc(c34)N2)cc1 | . | 69*
O=C(NCC1(O)CCc2ccccc21)c1ccc(S(=O)(=O)N2CCCCC2)cc1 (stereo not drawn) | -10 | -2
COc1ccc(C2CCCN2C(=O)Nc2cc(C)cc(C)c2)cc1 (stereo not drawn) | 0 | -9
COc1cc(/C=C2\SC(=O)N(Cc3ccc(F)cc3)C2=O)c(Br)cc1O | 0 | 75*
CCOc1ccccc1N1CCN(S(C)(=O)=O)CC1 | -1 | -4
Nc1ccc2nc(C(F)(F)F)[nH]c2c1 | . | -1
COCCn1cc2c3c(cccc31)CN(C(=O)Cc1cccc(F)c1)CC2 | -1 | 40
COc1cccc(C2CC(c3ccc(C)cc3)Nc3ncnn32)c1OC (stereo not drawn) | -6 | 14
CCN(Cc1ccccc1)c1cc2c(c3c1ccn3C)C1CCC2O1 (stereo not drawn) | 0 | 12
Cc1ccc(C2=NN(C(=O)CN3CCOCC3)C(c3ccc(C)cc3)C2)cc1 (stereo not drawn) | -6 | 62*
C=CCn1c(SCC(=O)Nc2ccccc2F)nnc1-c1ccco1 | -6 | 3
O=c1c2ccccc2c(-c2ccccc2)nn1-c1cc(N2CCCC2)ccc1[N+](=O)[O-] | 0 | 34
COc1ccccc1-n1cc2c(c1-c1ccccc1)c(=O)n(C)c(=O)n2C | -8 | 26
O=C(NC(Nc1ccccc1)C(Cl)(Cl)Cl)c1ccc([N+](=O)[O-])cc1 (stereo not drawn) | 0 | 31
O=C(c1ccccn1)N1CCN(C(=O)C2CC2c2ccc3c(c2)OCO3)CC1 (stereo not drawn) | -4 | -6
SMILES | Pf apPOL block | mHTT CaM bind
CSc1nc2ccccc2n1Cc1ccccc1F | 1 | -12
O=C(Cn1cc(-c2ccccc2)oc1=O)NC1CCN(Cc2ccccc2)CC1 | 1 | -3
CCNC(=O)Nc1ccc(N2CCCN(Cc3cccc(Cl)c3F)C2=O)cc1 | -2 | 22
Cc1ccccc1-n1nc2c(c1NC(=O)C13CC4CC(CC(C4)C1)C3)CS(=O)(=O)C2 | 78* | 11
O=c1ccc(-c2ccc(F)cc2)nn1CCc1nc(-c2cccc(Br)c2)no1 | -9 | 56*
COc1cccc(Nc2ncc3c(n2)CCN(Cc2cc(OC)ccc2OC)C3)c1 | -6 | 35
Cc1ccccc1C(=O)N1CCN(c2ccc(Cl)cc2)C(=O)C1C (stereo not drawn) | -4 | -6
COc1ccc(N(CC(=O)Nc2ccc(OCc3ccccc3)cc2)S(C)(=O)=O)cc1OC | -9 | 26
Cc1ccc(Cl)cc1N1CCN(CCCNC(=O)C2(n3cccc3)CCCCC2)CC1 | -12 | 86*
O=C(CCS(=O)(=O)c1ccccc1)NCC(O)c1cccc2ccccc12 (stereo not drawn) | -10 | -2
C=CCNC(=O)c1cc2c(=O)n3cccc(C)c3nc2n(CC=C)c1=N | -8 | -2
COc1ccc(NC(=O)C2CC(=O)NC(Nc3nc(C)c4ccccc4n3)=N2)cc1 (stereo not drawn) | -13 | 33
O=C(Cc1ccc([N+](=O)[O-])cc1)Nc1ccc2c(c1)OCO2 | -6 | 2
Cc1ccccc1-c1cc(-c2ccccc2O)on1 | -8 | -42
Cc1[nH]c2ccccc2c1SCCNC(=O)COc1ccc(Cl)cc1Cl | -22 | 93*
COc1cccc(C(Nc2ccccn2)c2ccc3ccc(C)nc3c2O)c1OC (stereo not drawn) | -30 | 69*
CCOc1ncccc1C(=O)Nc1ccc(Cl)cc1 | -4 | -12
Cc1cc([N+](=O)[O-])c(C)cc1-c1ccc(/C=C/c2cc(C(F)(F)F)[nH]c(=O)n2)o1 | -2 | 95*!
CC(=O)n1c2c(c3ccccc31)OC(N)=C(C#N)C2c1ccc(F)cc1 (stereo not drawn) | -6 | 5
Cc1ccc(NC(=O)CN(C)S(=O)(=O)c2ccc3[nH]c4c(c3c2)CCCC4)c(Cl)c1 | -5 | 43
Cc1ccc(-c2csc(/C(C#N)=C/c3cccs3)n2)cc1 | -108 | 5
COc1cccc(C2CC(c3cccc(C)c3)=NN2C(=O)CN2CCCCC2)c1 (stereo not drawn) | -4 | 55*
COc1ccc(-c2nc3cccnc3n2C2CCN(C(=O)c3cc(F)cc(F)c3)C2)cc1 (stereo not drawn) | 0 | 53*
CCC(=O)Nc1ccc2c(c1)C(N1CCOCC1)=Nc1ccccc1O2 | -7 | 1
O=C(NCCSc1c[nH]c2ccccc12)c1ccc(Cl)cc1 | -3 | 8
SMILES | Pf apPOL block | mHTT CaM bind
CCCCC[C@H](C)N1C[C@H](COCc2ccccc2)Oc2cc(N3CC[C@H](N(C)C)C3)ccc2S1(=O)=O | -37 | -14
COc1cccc(-c2nc(C3CCN(C(=O)c4cc5cc(Cl)ccc5[nH]4)CC3)no2)c1 | -2 | -5
Oc1ccccc1-c1cc(-c2ccccc2)no1 | -5 | -10
COc1ccc(CN(CCC(c2ccc3c(c2)OCO3)c2ccccc2OC)C(C)=O)cc1 (stereo not drawn) | 2 | 53*
CN(C)c1ccc(Nc2c([N+](=O)[O-])cc([N+](=O)[O-])c3cccnc23)cc1 | -12 | 87*
COc1ccccc1NC(=O)c1cnn(-c2ccccc2)c1NC(=O)c1cccc(F)c1 | 8 | 59*!
CSc1nc2c(c(Nc3ccc(N(C)C)cc3)n1)CCC2 | -1 | 57*
O=C(Nc1ccccc1C(=O)NCCCN1CCCCC1)c1ccc([N+](=O)[O-])cc1 | -6 | .
COCOCCn1cc(CN2CCS(=O)(=O)N(Cc3ccc(-c4ccc(C)cc4)cc3)C(CC(C)C)C2=O)nn1 (stereo not drawn) | -9 | 16
O=[N+]([O-])c1cc(Br)c2nsnc2c1N1CCCCCC1 | . | 51*
COc1ccc(C2Nc3c(Cl)cccc3C3C=CCC32)cc1[N+](=O)[O-] (stereo not drawn) | -4 | 52*
CCn1cnc2sc(C(=O)Nc3c(F)cccc3F)c(C)c2c1=O | -12 | -2
O=C(C(c1ccccc1)c1ccccc1)N1CCN(c2ccc(F)cc2)CC1 | 0 | 64*
COc1ccccc1C(NC(C)=O)c1ccc2cccnc2c1O (stereo not drawn) | 0 | 100*
